Measurements: PubChem BioAssay
For part of these data: Measured potencies and affinities stand elsewhere. The source made the active and inactive calls. Unless noted, the limit is not given here; nearly all actives have IC50 up to about 0.91 µM.

The compounds below were run against Protein kinase 7 (PK7), Plasmodium falciparum 3D7 (PF3D7_0213400) (UniProt Q7YTF7) (assay: inhibition of Plasmodium PK7 catalytic activity – biochemical, TCAMS antimalarial set, Kinase-Glo luminescence (AID 1159587; call rule not given here)). Details: recombinant PfPK7, Kinase-Glo ATP depletion luminescence.
Sequence of Protein kinase 7 (PK7), Plasmodium falciparum 3D7 (PF3D7_0213400) (Q7YTF7 1-343): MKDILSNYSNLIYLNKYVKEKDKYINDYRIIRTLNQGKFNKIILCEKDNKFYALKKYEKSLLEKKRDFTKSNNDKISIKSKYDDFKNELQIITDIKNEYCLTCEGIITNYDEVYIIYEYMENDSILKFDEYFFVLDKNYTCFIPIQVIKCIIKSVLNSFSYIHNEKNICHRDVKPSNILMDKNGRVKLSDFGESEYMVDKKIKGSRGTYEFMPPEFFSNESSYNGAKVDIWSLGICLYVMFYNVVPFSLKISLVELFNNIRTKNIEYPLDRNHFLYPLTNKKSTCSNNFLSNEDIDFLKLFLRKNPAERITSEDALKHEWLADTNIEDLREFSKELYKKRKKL

outcome, inactive:
c1ccc(CN2CCC(Nc3ccc(-c4cn[nH]c4-c4ccccn4)nc3)CC2)cc1
CN1CCN(c2cc3c(cc2Cl)CCN3C(=O)Cc2ccc(NC(=O)Nc3cccc4ccccc34)cc2)CC1
O=C(CCC1CCCCC1=O)c1ccccc1 (stereo not drawn)
CCOc1c(C)cc(C(F)(F)F)cc1CNCCCNc1cc(=O)c2ccccc2[nH]1
CCc1cn2c3c(cc(C(=O)N[C@@H](Cc4ccccc4)[C@H](O)CNC4CCCC4)cc13)N(C)S(=O)(=O)CC2
COc1ccc(NC(=O)[C@H](CC(C)C)Nc2cc(C)nc(NCCc3ccc(F)cc3)n2)cc1
CN(C)CCN(C)Cc1ccc(-c2ccc(NC(=O)c3ccc(Cl)cc3)cc2)cc1
Cc1cc(-c2cc3nc4c(c(=O)n3[nH]2)CCCC4)c(C)o1
CC(C)NCC(=O)Nc1cccc(C(=O)Nc2cccc(C(F)(F)F)c2)c1
Cn1c(NC(=O)C2CCC(CNC(=O)c3ccc(O)c(-c4ccc(Cl)c(Cl)c4)c3)CC2)nc2ccccc21 (stereo not drawn)
O=C(Nc1ccc(OC2CCN(Cc3ccsc3)C2)c(Cl)c1)c1ccco1 (stereo not drawn)
O=c1[nH]c2c(c(O)c1[N+](=O)[O-])CCC2
COc1cc(OC)c2c(C)cc(NCCCn3ccnc3)nc2c1
CN1CCCN(Cc2cccc(-c3cccc(NC(=O)c4cccc(C#N)c4)c3)c2)CC1
O=C(NCCSCc1c(F)cccc1Cl)c1cnc2c(c1)nc(-c1cnc(-c3ccccc3)[nH]1)n2CCc1cnc[nH]1
O=C(Nc1ccc(Cl)cc1)Nc1ccc(-c2csc(-c3nc4ccccc4[nH]3)c2)cc1
CCOC(=O)C(C(C)=O)C(c1ccccc1)C(C(C)=O)C(=O)OCC (stereo not drawn)
CN(C)CCCn1c(C(=O)OC(c2ccccc2)c2ccccc2)cc2cc(OCc3ccccc3)ccc21
Cc1noc(C)c1-c1cccc(CNCc2cccc(-c3cccc(-c4nc5ccc(F)cc5[nH]4)c3)c2)c1
CCOc1cc(C(=O)NCCc2ccc(Cl)c(Cl)c2)ccc1-c1nc2ccc(Cl)cc2[nH]1
c1cc(CNCCc2ccncc2)cc(-c2csc(-c3nc4ccccc4[nH]3)c2)c1
CN(C)c1ccc(-c2csc(C(=O)NCC3CCN(Cc4cccc(C(F)(F)F)c4)C3)c2)cc1 (stereo not drawn)
CC(C)c1ccc(CN2CCC(NC(=O)c3ccc(-c4cccc(F)c4)s3)CC2)cc1
O=C(Cn1c(SCc2cccc(F)c2F)cc(=O)c2ccccc21)N(CCc1cnc[nH]1)Cc1ccc(-c2ccc(C(F)(F)F)cc2)cc1
CCOC(=O)c1c(CCc2ccc(C(F)(F)F)cc2)nc2c(c1-c1ccc(C(=O)N[C@@H](C)c3ccncc3)cc1)C(=O)N1CCC[C@@H]21
CCCCCn1c(Sc2ccc(C#N)c([N+](=O)[O-])c2)nnc1-c1ccc(OC)cc1
c1cc(C2=N[C@H]3CCCC[C@@H]3N2)ccc1OCCCOc1ccc(C2=N[C@@H]3CCCC[C@H]3N2)cc1
O=C(/C=C/c1ccc(Cl)cc1)NCCCCCN1CCN(C(=O)Nc2ccc(Cl)c(C(F)(F)F)c2)CC1
COC(=O)c1cccc(NC(=O)NC2CCN(c3ccnc(Nc4ccc(OC)cc4)n3)C2)c1 (stereo not drawn)
O=C(NC1CCN(Cc2cccc(C(F)(F)F)c2)CC1)c1ccc(-c2cccc(Cl)c2)s1
CN(C)CCNCc1ccc(-c2cccc(-c3nc4ccccc4[nH]3)c2)cc1
Cc1cc(NN=Cc2ccccn2)c2cc(F)ccc2n1
O=C(/C=C/c1ccc(Cl)c(Cl)c1)NCCCCCN1CC[C@H](NC(=O)Nc2ccc(Oc3ccccc3)cc2)C1
CC1(C)CCC(C)(C)c2c1ccc(C1CCN(CCCCNC(=O)c3ccc(-c4ccc(Cl)cc4)cc3)CC1)c2O
COc1ccc(CCNC(=O)c2cnc3c(c2)nc(-c2cnc(-c4ccccc4)[nH]2)n3CCc2cnc[nH]2)cc1
COc1cc(C)nc2ccc(NC(=O)c3cc(C(F)(F)F)cc(C(F)(F)F)c3)cc12
CCCc1cc(C)ccc1OCCCON1C(NC(=O)OCC)=NC(NC(=O)OCC)=NC1(C)C
O=C(c1ccc(F)c(F)c1)N1CCOC(CCN2CCC(c3ccccc3)CC2)(c2ccc(Cl)c(Cl)c2)C1 (stereo not drawn)
CC(=O)N(C)/N=C/[C@H](CCc1ccccc1)NC(=O)[C@H](CC(C)C)NC(=O)c1cccc(OCCN2CCOCC2)c1

The compounds below were run against Calcium-dependent protein kinase 4 (Plasmodium falciparum (isolate 3D7)) (UniProt Q8IBS5) (assay: PfCDPK4 kinase inhibitors, biochemical, TCAMS library (AID 1159588)). Details: recombinant PfCDPK4, Kinase-Glo ATP depletion luminescence.
Sequence of Calcium-dependent protein kinase 4 (Plasmodium falciparum (isolate 3D7)) (Q8IBS5 whole entry, looked up): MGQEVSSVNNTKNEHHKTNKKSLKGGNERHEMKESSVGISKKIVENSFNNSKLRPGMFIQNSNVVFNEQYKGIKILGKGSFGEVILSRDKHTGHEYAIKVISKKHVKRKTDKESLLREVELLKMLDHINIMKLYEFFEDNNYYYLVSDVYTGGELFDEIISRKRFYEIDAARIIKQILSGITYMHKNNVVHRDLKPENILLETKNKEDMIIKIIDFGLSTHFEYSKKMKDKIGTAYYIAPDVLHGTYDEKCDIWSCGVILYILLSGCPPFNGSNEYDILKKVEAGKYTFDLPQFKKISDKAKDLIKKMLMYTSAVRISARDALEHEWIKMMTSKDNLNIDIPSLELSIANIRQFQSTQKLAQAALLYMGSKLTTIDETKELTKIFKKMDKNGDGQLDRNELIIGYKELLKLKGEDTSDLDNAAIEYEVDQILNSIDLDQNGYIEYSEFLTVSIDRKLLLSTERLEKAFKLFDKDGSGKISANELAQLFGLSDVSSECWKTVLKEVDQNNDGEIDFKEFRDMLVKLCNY

outcome, inactive:
c1ccc(CN2CCC(Nc3ccc(-c4cn[nH]c4-c4ccccn4)nc3)CC2)cc1
CN1CCN(c2cc3c(cc2Cl)CCN3C(=O)Cc2ccc(NC(=O)Nc3cccc4ccccc34)cc2)CC1
O=C(CCC1CCCCC1=O)c1ccccc1 (stereo not drawn)
CCOc1c(C)cc(C(F)(F)F)cc1CNCCCNc1cc(=O)c2ccccc2[nH]1
CCc1cn2c3c(cc(C(=O)N[C@@H](Cc4ccccc4)[C@H](O)CNC4CCCC4)cc13)N(C)S(=O)(=O)CC2
COc1ccc(NC(=O)[C@H](CC(C)C)Nc2cc(C)nc(NCCc3ccc(F)cc3)n2)cc1
CN(C)CCN(C)Cc1ccc(-c2ccc(NC(=O)c3ccc(Cl)cc3)cc2)cc1
Cc1cc(-c2cc3nc4c(c(=O)n3[nH]2)CCCC4)c(C)o1
CC(C)NCC(=O)Nc1cccc(C(=O)Nc2cccc(C(F)(F)F)c2)c1
Cn1c(NC(=O)C2CCC(CNC(=O)c3ccc(O)c(-c4ccc(Cl)c(Cl)c4)c3)CC2)nc2ccccc21 (stereo not drawn)
O=C(Nc1ccc(OC2CCN(Cc3ccsc3)C2)c(Cl)c1)c1ccco1 (stereo not drawn)
O=c1[nH]c2c(c(O)c1[N+](=O)[O-])CCC2
COc1cc(OC)c2c(C)cc(NCCCn3ccnc3)nc2c1
CN1CCCN(Cc2cccc(-c3cccc(NC(=O)c4cccc(C#N)c4)c3)c2)CC1
O=C(NCCSCc1c(F)cccc1Cl)c1cnc2c(c1)nc(-c1cnc(-c3ccccc3)[nH]1)n2CCc1cnc[nH]1
O=C(Nc1ccc(Cl)cc1)Nc1ccc(-c2csc(-c3nc4ccccc4[nH]3)c2)cc1
CCOC(=O)C(C(C)=O)C(c1ccccc1)C(C(C)=O)C(=O)OCC (stereo not drawn)
CN(C)CCCn1c(C(=O)OC(c2ccccc2)c2ccccc2)cc2cc(OCc3ccccc3)ccc21
Cc1noc(C)c1-c1cccc(CNCc2cccc(-c3cccc(-c4nc5ccc(F)cc5[nH]4)c3)c2)c1
CCOc1cc(C(=O)NCCc2ccc(Cl)c(Cl)c2)ccc1-c1nc2ccc(Cl)cc2[nH]1
c1cc(CNCCc2ccncc2)cc(-c2csc(-c3nc4ccccc4[nH]3)c2)c1
CN(C)c1ccc(-c2csc(C(=O)NCC3CCN(Cc4cccc(C(F)(F)F)c4)C3)c2)cc1 (stereo not drawn)
CC(C)c1ccc(CN2CCC(NC(=O)c3ccc(-c4cccc(F)c4)s3)CC2)cc1
O=C(Cn1c(SCc2cccc(F)c2F)cc(=O)c2ccccc21)N(CCc1cnc[nH]1)Cc1ccc(-c2ccc(C(F)(F)F)cc2)cc1
CCOC(=O)c1c(CCc2ccc(C(F)(F)F)cc2)nc2c(c1-c1ccc(C(=O)N[C@@H](C)c3ccncc3)cc1)C(=O)N1CCC[C@@H]21
CCCCCn1c(Sc2ccc(C#N)c([N+](=O)[O-])c2)nnc1-c1ccc(OC)cc1
c1cc(C2=N[C@H]3CCCC[C@@H]3N2)ccc1OCCCOc1ccc(C2=N[C@@H]3CCCC[C@H]3N2)cc1
O=C(/C=C/c1ccc(Cl)cc1)NCCCCCN1CCN(C(=O)Nc2ccc(Cl)c(C(F)(F)F)c2)CC1
COC(=O)c1cccc(NC(=O)NC2CCN(c3ccnc(Nc4ccc(OC)cc4)n3)C2)c1 (stereo not drawn)
O=C(NC1CCN(Cc2cccc(C(F)(F)F)c2)CC1)c1ccc(-c2cccc(Cl)c2)s1
CN(C)CCNCc1ccc(-c2cccc(-c3nc4ccccc4[nH]3)c2)cc1
Cc1cc(NN=Cc2ccccn2)c2cc(F)ccc2n1
O=C(/C=C/c1ccc(Cl)c(Cl)c1)NCCCCCN1CC[C@H](NC(=O)Nc2ccc(Oc3ccccc3)cc2)C1
CC1(C)CCC(C)(C)c2c1ccc(C1CCN(CCCCNC(=O)c3ccc(-c4ccc(Cl)cc4)cc3)CC1)c2O
COc1ccc(CCNC(=O)c2cnc3c(c2)nc(-c2cnc(-c4ccccc4)[nH]2)n3CCc2cnc[nH]2)cc1
COc1cc(C)nc2ccc(NC(=O)c3cc(C(F)(F)F)cc(C(F)(F)F)c3)cc12
CCCc1cc(C)ccc1OCCCON1C(NC(=O)OCC)=NC(NC(=O)OCC)=NC1(C)C
O=C(c1ccc(F)c(F)c1)N1CCOC(CCN2CCC(c3ccccc3)CC2)(c2ccc(Cl)c(Cl)c2)C1 (stereo not drawn)
CC(=O)N(C)/N=C/[C@H](CCc1ccccc1)NC(=O)[C@H](CC(C)C)NC(=O)c1cccc(OCCN2CCOCC2)c1
